# From PubChem
# Most compounds without a hit are left out; they make up all but 3.2% or so of the library.
# TcdB inh = blocks C. difficile toxin B glycohydrolase activity; P18177; AID 652162; inhibition, % at 9.99 µM; 350,000 compounds, 0.24% hits; TcdB glycohydrolase enzymatic assay, plate reader; in the data active = inhibition above about 10%
# GDH-TPI inh = inhibits GDH-TPI coupling enzymes, artifact for Mtb FBA screen; inhibition, % at 4.8 µM; GDH-TPI coupled enzyme counterscreen, NADH absorbance; 360,000 compounds, 1.2% hits; in the data active = inhibition above about 30%;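 note: 0% = DMSO wells and 100% = wells lacking the enzyme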
# PrPC surface inh = cell surface PrPC inhibition, primary TR-FRET screen; P04156; TR-FRET read-out; inhibition, % at 13.8 µM; 370,000 compounds, 0.43% hits; in the data active = inhibition above about 24%; note: 0% = median of the test wells and 100% = reference compound wells
# Yp Topo-I inh = inhibitors of Yersinia pestis topoisomerase I. Y. pestis Topo-I cleavage product accumulation, plate reader. activity, % at 10 µM. 360,000 compounds, 0.064% hits. AID 504884; in the data active = activity above about 50%, passing the limit was not always enough
# FBA Mtb inh = inhibits M. tuberculosis FBA enzyme | P9WQA3 | purified M. tuberculosis FBA, fluorescence read-out | inhibition, % at 1 µM | 360,000 compounds, 2.3% hits; in the data active = inhibition above about 27%;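 note: 0% = vehicle and 100% = reference inhibitor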
# Starred values were filed as active, the others as inactive; . = no result given; + = active, no number.
SMILES,TcdB inh,GDH-TPI inh,PrPC surface inh,Yp Topo-I inh,FBA Mtb inh
C=CC[C@@H](CC(=O)N(CCO)Cc1ccccc1)C(=O)NC[C@@H](OC(=O)[C@@H](CC=C)CC(=O)OC(C)(C)C)c1ccccc1,10.6*,2.7,-2.6,12.6,-0.8
O=C(COc1ccc2cc(-c3ccccc3)c(=O)oc2c1)NCC1CCC(C(=O)O)CC1 (stereo unspecified),.,49.0*,-2.5,2.4,+
C[C@H]1CN([C@@H](C)CO)C(=O)Cc2cc(NS(=O)(=O)c3ccc(F)cc3)ccc2O[C@@H]1CN(C)S(=O)(=O)c1cn(C)cn1,1.4,.,.,.,.
C[C@H]1CN([C@@H](C)CO)C(=O)c2cc(-c3cccc(F)c3)cnc2O[C@H]1CN(C)C(=O)C1CCC1,-0.1,.,.,.,.
COc1cc(NS(=O)(=O)c2ccc(N/C=C(\C#N)c3nc4cc(Cl)ccc4o3)cc2)nc(OC)n1,.,52.8*,-6.8,-0.1,4.9
C/C(=N\NC(=O)c1cc(-c2cccnc2)nc2ccccc12)c1ccc(O)cc1O,.,34.9*,10.3,2.6,-0.7
CCS(=O)(=O)N1CC(=O)N2[C@@H](CO)[C@H](c3ccc(C#CCc4ccccc4)cc3)[C@@H]2C1,-1.9,.,.,.,.
O=C1Nc2ccccc2/C1=N\N=C\c1ccc(O)c(O)c1,-1.8,35.8*,-14.9,-15.0,-7.6
COc1ccc2c(c1)c(C(=O)N/N=C/c1ccc(OC)c(OC)c1)c(C)n2C,.,25.7,1.9,-2.2,1.4
CCCCCCc1nc2ccccc2c(=O)n1N,.,13.7,9.7,7.5,135.7*
COc1ccc(CNC(=O)C2CCN(S(=O)(=O)c3c(C)noc3/C=C/N(C)C)CC2)cc1,.,45.0*,.,-7.0,8.8
COc1ccc(-c2ccc3c(c2)O[C@H](CN(C)C(=O)Nc2ccccc2F)[C@H](C)CN([C@@H](C)CO)S3(=O)=O)cc1,0.0,.,.,.,.
COc1ccc(C2CC(c3ccccc3)=NN2c2ccccc2)c(C(=O)O)c1OC (stereo unspecified),4.3,5.4,-7.5,1.1,197.3*
Cc1cc(N2CCOCC2)nc2ccccc12,-0.4,15.1,-5.4,5.9,25.7
CO[C@@H]1CN(C)C(=O)c2ccc(NS(=O)(=O)C3CCCCC3)cc2OC[C@H](C)NC[C@H]1C,-0.3,.,.,.,.
Cc1ccc(S(=O)(=O)N(C)C[C@H]2OCCCC[C@@H](C)Oc3ccc(NS(=O)(=O)c4cccs4)cc3C(=O)N([C@@H](C)CO)C[C@H]2C)cc1,-1.2,.,.,.,.
O=C(N/N=C/c1c(O)n(Cc2ccccc2)c(=O)[nH]c1=O)c1ccccc1O,.,34.8*,7.3,8.0,9.3
COc1ccc(CCNC(=O)COc2ccc(-c3ccc(C#N)cc3)cc2)cc1,0.4,-6.2,-0.9,4.0,-1.4
CCCSC1=C(C#N)C(c2ccc(Cl)cc2Cl)CC(=O)N1 (stereo unspecified),.,5.6,4.6,4.0,0.9
CCC(=O)N1C[C@@H]2[C@H](c3ccccc31)[C@H](CO)N2Cc1ccc(F)cc1,0.1,.,.,.,.
CCOc1ccc(-c2nc(C#N)c(NCC(C)C)o2)cc1,.,17.7,11.3,2.3,155.6*
CCOC(=O)N1CCC(NC(=O)c2ccc3c(c2)N(Cc2ccc(C)cc2)CCS3)CC1,1.7,-2.9,-0.7,-5.0,18.8
COc1ccc(/C=C/c2cc(-c3ccc(C)cc3)o[n+]2C)cc1,.,54.8*,-3.6,10.4,12.5
CCOC(=O)c1cc(-c2ccc(F)cc2)nc2c1c(=O)[nH]c(=O)n2Cc1ccccc1,1.1,3.8,4.5,5.2,2.7
C[C@H]1CCCCO[C@H](CN(C)C(=O)Cc2ccccc2)[C@@H](C)CN([C@@H](C)CO)C(=O)c2cc(NS(=O)(=O)c3cccs3)ccc2O1,0.0,.,.,.,.
SMILES,TcdB inh,GDH-TPI inh,PrPC surface inh,Yp Topo-I inh,FBA Mtb inh
O=C1CCCC/C1=C\Nc1ccc(S(=O)(=O)Nc2cnc3ccccc3n2)cc1,-0.1,37.5*,-3.1,-5.7,3.6
COc1cc2cc(C(c3nnnn3C3CCCC3)N3CCCCC3)c(=O)[nH]c2cc1OC (stereo unspecified),.,3.5,2.3,16.6,-0.1
Cn1c(=O)c2c(ncn2CC(=O)N/N=C/C(Cl)=C/c2ccccc2)n(C)c1=O,.,14.0,-0.9,2.2,-0.2
O=C(/C=C/Nc1cccc([N+](=O)[O-])c1)c1ccco1,.,35.0*,-8.8,-5.7,-2.2
On1ccccc1=S,-11.7,-5.3,41.8*,-0.9,-2.3
C[C@@H]1CN([C@H](C)CO)C(=O)CCCn2nncc2CO[C@@H]1CN(C)C(=O)Nc1ccc2c(c1)OCCO2,-0.7,.,.,.,.
C[C@H]1CN([C@@H](C)CO)C(=O)c2cccc(NC(=O)Nc3ccc4c(c3)OCO4)c2O[C@@H]1CN(C)S(=O)(=O)c1ccccc1,-0.9,.,.,.,.
Cc1cc(C)nc(NS(=O)(=O)c2ccc(N/C=C\C(=O)c3ccc(Cl)cc3)cc2)n1,.,31.5*,0.7,20.4,3.1
COCCn1c(=NC(=O)/C=C/c2cccs2)sc2cc(NC(C)=O)ccc21,.,31.0*,-9.0,-1.0,0.3
